Source: PubChem (Sanford-Burnham Center for Chemical Genomics)
Shown are actives, neighbours in structure and some others; about 3% of the full set was active somewhere.
SENP6 block = SENP6 protease inhibition | 1.8% of 330,000 active | Q9GZR1 | Recombinant SENP6 catalytic domain, aminoluciferin luminescence | inhibition, % at 10 µM;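 active = inhibition above about 50% at the single tested dose, limit read from the data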;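 note: plate controls were DMSO wells with enzyme for no effect and DMSO wells lacking enzyme for full effect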
PPC-1+TRAIL kill = compounds killing PPC-1 cancer cells with TRAIL present (potentiator screen, no TRAIL-free arm); PPC-1 cells + TRAIL, ATPLite viability luminescence; cell killing (% activity), % at 4 µM or 5 µM; 0.41% of 220,000 active; AID 1443;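 active = cell killing above 50% in the first pass at 4 µM, then a duplicate retest at 5 µM averaging 50% or more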;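 note: plate controls were cells with TRAIL plus DMSO for no effect and medium-only wells lacking cells for full effect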
SENP8 block-1 = SENP8 (human) protease inhibition. recombinant SENP8, Nedd8 substrate fluorescence. Q96LD8. 0.64% of 360,000 active. inhibition, % at 20 µM; in the data active = inhibition mostly above about 40%, no sharp cut-off; inactive = mostly below about 27%
Target sequence (Q96LD8 whole entry, looked up): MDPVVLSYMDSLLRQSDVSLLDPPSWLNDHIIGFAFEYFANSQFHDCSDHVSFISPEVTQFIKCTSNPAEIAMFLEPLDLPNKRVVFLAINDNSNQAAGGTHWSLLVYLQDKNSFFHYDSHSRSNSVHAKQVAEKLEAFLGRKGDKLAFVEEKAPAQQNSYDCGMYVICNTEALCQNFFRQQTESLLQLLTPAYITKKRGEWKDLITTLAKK
SENP7 inh = SENP7 protease inhibition | Q9BQF6 | recombinant SENP7, Z-RLRGG-aminoluciferin luminescence, 40 min | inhibition, % at 5 µM | 1.5% of 330,000 active;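 active = inhibition above about 50% at the single test dose, limit read from the data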;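 note: plate controls were DMSO with enzyme for no effect and no enzyme buffer wells for full effect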
C8 TRAIL sens = sensitizes caspase-8 expressing cells to TRAIL; NB7+C8 cells + TRAIL, ATPlite viability luminescence; inhibition (viability loss, TRAIL sensitization), % at 10 µM; 1% of 360,000 active;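 active = compounds causing at least 50% loss of cell viability in the single-dose screen, relative to plate controls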
SENP8 block-2 = inhibitors of human SENP8 protease; 1.2% of 330,000 active; AID 2540; inhibition, % at 10 µM; purified SENP8, Z-RLRGG-aminoluciferin cleavage, luminescence; in the data active = inhibition above about 50%
* hit, by the source's call; ! = not active in a repeat.

Results for CN(c1ccc(F)cc1)S(=O)(=O)c1ccc2[nH]cc(C(=O)O)c(=O)c2c1 ?
SENP6 block: 5.6; PPC-1+TRAIL kill: 61.9*; SENP8 block-1: -92.1; SENP7 inh: -5.7; C8 TRAIL sens: -19.6; SENP8 block-2: -4.1

What do the screens show for `CC[C@@H](C)[C@H](CN[C@H](CNC)C(C)C)NC[C@@H](C)c1ccc(CC(C)C)cc1`?
SENP6 block: -11.0; SENP8 block-1: 18.9; SENP7 inh: 8.3; C8 TRAIL sens: 64.5*; SENP8 block-2: 1.6

What do the screens show for `Clc1ccccc1N=Nc1ccccn1`?
SENP8 block-1: 57.0*; C8 TRAIL sens: -5.3

What do the screens show for `O=C1C(Cl)=C(N2CCCCC2)C(=O)C(Cl)=C1c1cnc(N2CCCCC2)s1`?
SENP6 block: 11.8; PPC-1+TRAIL kill: -6.9; SENP8 block-1: -19.3; SENP7 inh: 7.9; C8 TRAIL sens: 13.5; SENP8 block-2: 11.4

How did CCN(CC(=O)Nc1c(F)cccc1F)C(=O)C1CCN(S(=O)(=O)c2ccccc2C(=O)OC)CC1 do in these assays?
SENP8 block-1: 2.7; C8 TRAIL sens: -0.8

What do the screens show for `C/C(=N\NC(=O)c1cccc(O)c1)c1cccc(NC(=O)c2ccc(F)cc2)c1`?
SENP6 block: -9.6; SENP8 block-1: 11.0; SENP7 inh: 2.4; C8 TRAIL sens: 56.9*; SENP8 block-2: -3.6

How did O=C(Nc1ccc(Br)cn1)c1ccc(Cl)s1 do in these assays?
SENP6 block: 60.8*; SENP8 block-1: 8.4; SENP7 inh: 54.5*; C8 TRAIL sens: 2.2; SENP8 block-2: 42.0

How did Cc1ccc(C(=O)OCC(=O)Nc2ccc3c(c2)OCO3)o1 do in these assays?
SENP6 block: 3.6; PPC-1+TRAIL kill: -3.0; SENP8 block-1: 14.7; SENP7 inh: -5.3; C8 TRAIL sens: -2.7; SENP8 block-2: -6.7

How did CN1C(=O)/C(=C/c2cc(N=Nc3ccccc3)ccc2O)SC1=S do in these assays?
SENP6 block: 22.2; PPC-1+TRAIL kill: 31.5; SENP8 block-1: 39.2*; SENP7 inh: 16.6; C8 TRAIL sens: 8.1; SENP8 block-2: 20.9

How did O=C(N/N=C/c1ccccc1OCC(=O)N1CCCC1)C(=O)Nc1ccccc1F do in these assays?
SENP6 block: 70.0*; PPC-1+TRAIL kill: 27.9; SENP8 block-1: -1.9; SENP7 inh: 61.5*; C8 TRAIL sens: -2.0; SENP8 block-2: 34.3

How did COc1ccc(C(=O)Nc2ccccc2C(=O)NCCN2CCOCC2)cc1OC do in these assays?
SENP6 block: -4.9; SENP8 block-1: -16.0; SENP7 inh: -6.5; C8 TRAIL sens: -8.8; SENP8 block-2: 0.1

Results for COc1ccc(CNC(=O)C2CCN(S(=O)(=O)N3CCCCC3)CC2)c(OC)c1 ?
SENP6 block: -12.8; SENP8 block-1: 5.4; SENP7 inh: 4.2; C8 TRAIL sens: 3.9; SENP8 block-2: -1.9

What do the screens show for `CNC(=O)Cn1nc(-c2ccc(Cl)cc2)c2ccccc2c1=O`?
SENP6 block: -14.3; SENP8 block-1: 22.3; SENP7 inh: -9.2; C8 TRAIL sens: -19.5; SENP8 block-2: -8.3

How did Cc1ccc(S(=O)(=O)N2C[C@H]3[C@H]4C(=O)N(c5ccccc5)C(=O)[C@H]4C[C@H](OC(=O)NCc4ccccc4F)[C@@]3(O)C2)cc1 do in these assays?
SENP8 block-1: -4.4; C8 TRAIL sens: -4.7

What do the screens show for `O=C(Nc1ccc(OC(F)F)cc1)Nc1cccc(C(F)(F)F)c1`?
SENP6 block: -2.6; PPC-1+TRAIL kill: 17.3; SENP8 block-1: 13.3; SENP7 inh: -7.0; C8 TRAIL sens: 59.6*; SENP8 block-2: -2.0

What do the screens show for `CCOC(=O)[C@]12CCCC=C1N(Cc1cccc3ccccc13)C(=O)[C@H](CC(=O)N1CCN(C(=O)C3CC3)CC1)C2`?
SENP8 block-1: 10.7; C8 TRAIL sens: 10.7

Results for CSc1ccc(NC(=O)Nc2ccccc2C(N)=O)cc1 ?
SENP6 block: 97.0*; PPC-1+TRAIL kill: 7.7; SENP8 block-1: -72.5; SENP7 inh: 95.4*; C8 TRAIL sens: 0.2; SENP8 block-2: 91.6*

What do the screens show for `O=C(Nc1nnc(-c2ccc(F)cc2)s1)c1ccco1`?
SENP6 block: 2.1; SENP8 block-1: -163.8; SENP7 inh: 2.4; C8 TRAIL sens: 23.0; SENP8 block-2: -0.2

How did COc1cccc2c1C(=O)c1c(O)c3c(c(O)c1C2=O)CC(O)(C(C)=O)CC3OC1CC(O)C(O)C(C)O1 (configuration not stated) do in these assays?
SENP8 block-1: 50.4*; C8 TRAIL sens: 39.3
